RAM inhibit – inhibitors of the yeast RAM network | inhibition, % at 50 µM | AID 868 | hit rate 1.8% among 190,000 | S. cerevisiae dse1pr::URA3 reporter, 5-FOA growth OD615, 2 d; analog-sensitive cbk1-as2 kinase mutant strain;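 active = inhibition above a set limit, 3 SD over mean compound inhibition, cut at about 8.4% in these data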;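 also: 0% = DMSO-only wells with no growth and 100% = 10 µM 1-NA-PP1 full growth; inhibition rescues growth on 5-FOA so higher OD means more RAM inhibition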
SKN-1 inh – blocks SKN-1 activity in C. elegans; C. elegans VP596 Pgst-4::GFP/RFP ratio, acrylamide-induced, 24 h; inhibition, % at 21.8 µM; hit rate 0.49% among 360,000;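 active = interference check ratio from 0.5 to 1.5 plus GFP to RFP signal ratio inhibition reaching or exceeding a fixed threshold, cut at about 30% in these data, passing the limit was not always enough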
PG9 binder – PG9 antibody binding by small molecule. TR-FRET gp120-PG9 antibody binding. inhibition, % at 6.7 µM. hit rate 0.43% among 360,000. AID 624416; in the data active = inhibition above about 8.5%
Rev-erbA mod – modulators of human Rev-erb alpha DNA binding | P20393 | Rev-erbα–FITC-DNA binding, fluorescence polarization, 90 min | hit rate 0.79% among 370,000 | activity, % at 10 µM | AID 1259318;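 active = activity above about 14%, limit read from the data; passing the limit was not always enough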;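 also: 0% = DMSO wells with 35 nM protein and 100% = DMSO wells with 750 nM protein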
Target sequence (P20393 whole entry, looked up): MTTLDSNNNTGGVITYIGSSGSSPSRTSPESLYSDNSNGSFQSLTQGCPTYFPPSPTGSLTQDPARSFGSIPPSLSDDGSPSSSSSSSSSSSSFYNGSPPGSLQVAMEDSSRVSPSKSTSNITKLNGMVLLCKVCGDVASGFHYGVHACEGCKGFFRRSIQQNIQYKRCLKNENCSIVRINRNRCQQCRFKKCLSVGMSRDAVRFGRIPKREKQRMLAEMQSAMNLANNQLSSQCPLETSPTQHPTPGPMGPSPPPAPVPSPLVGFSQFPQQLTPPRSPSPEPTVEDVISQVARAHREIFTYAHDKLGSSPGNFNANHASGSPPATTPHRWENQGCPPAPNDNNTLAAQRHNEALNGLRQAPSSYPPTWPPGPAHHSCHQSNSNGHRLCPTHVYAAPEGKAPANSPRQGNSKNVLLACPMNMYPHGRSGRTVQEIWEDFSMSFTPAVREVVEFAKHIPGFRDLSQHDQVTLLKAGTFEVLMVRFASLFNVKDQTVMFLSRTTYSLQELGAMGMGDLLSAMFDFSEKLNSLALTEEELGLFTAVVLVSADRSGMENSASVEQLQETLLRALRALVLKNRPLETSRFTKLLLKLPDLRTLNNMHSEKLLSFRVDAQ
EP2 antag – inhibitors of human EP2 prostaglandin E2 receptor. C6 glioma cells expressing human EP2, cAMP TR-FRET; cells stimulated with saturating PGE2. hit rate 0.52% among 260,000. inhibition, % at 25 µM;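 active = percent inhibition above 40 after rounding to a whole number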;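 also: rat C6 glioma host cells with rolipram phosphodiesterase inhibitor present; the protocol text gives 20 µM as final concentration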
EP2 modulator – EP2 receptor (human) modulation | P43116 | EP2-expressing cells, cAMP HTRF FRET, PGE2 co-stimulation | induction, % at 25 µM | hit rate 0.83% among 260,000;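 active = compounds whose cAMP rise, as percent of the full-agonist control response, exceeds 60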;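 also: rat C6 glioma line stably carrying human EP2 under a CMV promoter; the protocol text gives 20 µM as final concentration; 100% = response of wells given 1 µM PGE2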
* = called active by the depositor; nt = no result given. An excerpt weighted towards active compounds, which were near 2.9% of everything screened.

SMILES	RAM inhibit	SKN-1 inh	PG9 binder	Rev-erbA mod	EP2 antag	EP2 modulator
COc1ccc(-n2nnnc2SCC(=O)N2CCc3ccccc32)cc1	nt	nt	nt	nt	9	-43
N/C(=N\OC(=O)COc1ccc(Cl)cc1Cl)c1ccncc1	0	48*	1	10	10	-11
CCc1nn(CC(=O)NC(c2ccccc2)c2ccccc2)c(=O)c2cc3sccc3n12	nt	nt	nt	nt	nt	-11
Cc1cc2ccccc2n1CCNC(=O)c1ccc(S(=O)(=O)N2CCOCC2)cc1	4	47*	-1	5	10	-29
COc1ccc(C2C=C(c3ccc(Br)s3)Nc3ncnn32)cc1OC (configuration not stated)	8.4*	nt	nt	nt	18	-28
Cc1cc2cc3c(cc2n2c(=O)n(CC(N)=O)nc12)OCO3	nt	nt	nt	nt	nt	-16
CSc1nc(-c2ccccc2)nc2c1COC(C)(C)C2	4	16	0	-2	12	64*
Cc1cccc(C)c1NC(=O)CN(C)C(=O)CCc1nc2sc3c(c2c(=O)[nH]1)CCCC3	nt	-12	2	3	nt	nt
Cc1ccsc1CN(CCCN1CCOCC1)Cc1ccc(F)cc1	nt	nt	nt	nt	4	-32
CCOc1cc(N2CCOCC2)c(OCC)cc1NC(=O)c1[nH]c(C)c(C(C)=O)c1C	nt	13	-1	-8	nt	nt
Cc1ccc(NC(=O)NCc2cccnc2)cc1	nt	1	0	4	nt	nt
COc1cc(NS(=O)(=O)c2ccc(NC(=S)NC(=O)/C=C/c3ccc(OC)c(OC)c3)cc2)ncn1	6	-9	1	-3	17	-91
CC(C)N(C(=O)CSc1nc(C(C)(C)C)nc2ccccc12)C(C)C	nt	nt	nt	nt	10	3
O=C1C(Cl)=C(Nc2ccc(S(=O)(=O)Nc3ccccn3)cc2)C(=O)c2ccccc21	nt	nt	nt	nt	107*	-63
Cc1ccc(-c2csc(C3=C(O)CN(NC(=O)c4ccc([N+](=O)[O-])cc4)C3=N)n2)cc1	8.6*	13	-2	-10	1	9
CCCCC(=O)/C=C/n1c(=S)oc2ccccc21	0	39*	2	-1	9	-104
CCN(CC)C(=O)N1CCC(c2nc(C)ncc2-c2ccncc2)CC1	nt	nt	nt	nt	nt	-10
CN(CCCN1CCOCC1)C(=O)c1cc(COc2cccc(C(F)(F)F)c2)on1	nt	45*	0	0	nt	nt
Cc1c(/C(Cc2ccccc2)=N/O)c2ccccc2n1C	1	-1	-1	4	1	63*
Oc1ccc(N=Nc2n[nH]c(-c3ccc(Br)cc3)n2)cc1	8.8*	0	-2	13	10	-48
O=C(O)CCCNS(=O)(=O)c1ccc2[nH]c(=O)[nH]c2c1	nt	nt	nt	nt	3	1
CCCc1n(CC(O)COc2cc(C)ccc2Cl)c2ccccc2[n+]1C (configuration not stated)	nt	nt	nt	nt	10	-1
COc1cc(CNC(C)c2ccccc2)cc(Br)c1OCc1ccc(F)cc1 (configuration not stated)	nt	66*	-2	2	nt	nt
CCOC(=O)/C(=N\Nc1ccccc1)c1csc(Nc2ccc(C)cc2)n1	10*	10	1	-3	20	14
CCN(Cc1ccccc1)C(c1ccc(C(F)(F)F)cc1)c1nnnn1C(C)(C)C (configuration not stated)	11*	1	2	3	12	47
SMILES	RAM inhibit	SKN-1 inh	PG9 binder	Rev-erbA mod	EP2 antag	EP2 modulator
C=CCn1c(N2CCC(C(=O)Nc3ccccc3F)CC2)nc2ccccc21	nt	nt	nt	nt	nt	-36
O=C(CN1CCC(Nc2nc3c(c(=O)[nH]2)CCC3)CC1)Nc1ccccc1C(F)(F)F	nt	nt	nt	nt	9	-6
CCOc1ccc(NC(=O)CSc2nnnn2-c2cccc(OC)c2)cc1	nt	nt	nt	nt	5	-21
c1ccc(C2=Nn3c(nnc3-c3ccco3)SC2)cc1	9.3*	2	0	1	7	-7
O=S1(=O)N=C(N(CCO)/N=C/c2ccc(Cl)cc2)c2ccccc21	nt	12	0	-6	nt	nt
CN(C)C(=O)CSc1cnc2ccccc2n1	1	4	1	-6	11	3
CN(C)c1ccc(/C=C/c2ccc3ccccc3n2)cc1	nt	58*	nt	nt	10	-57
CCC1(C)Cc2c(C#N)c(N)sc(=S)c2CO1 (configuration not stated)	1	46*	-1	-4	31	-13
COc1ccccc1C(=O)Nc1ccc2c(c1)nc(CCNC(=O)c1ccccc1)n2C	nt	42*	0	2	9	-57
CCOC(=O)C1=C(C)N(CCCC(=O)O)C(=O)NC1c1ccccc1OS(=O)(=O)c1ccc(C)cc1 (configuration not stated)	8.4*	6	nt	nt	10	23
Cc1nc(NCCc2ccccc2)c2nnn(Cc3ccccc3)c2n1	nt	0	4	3	nt	nt
CC(C)(C)NC(=O)CSc1nnc2c3ccccc3nc(Cc3ccccc3)n12	nt	nt	nt	nt	6	-7
COc1ccccc1N(C(=O)c1cncc(Br)c1)c1nc(-c2ccc(C)cc2)cs1	6	-6	-1	5	6	64*
O=C(Sc1ccc(Cl)cc1)c1ccccn1	nt	55*	1	-5	nt	nt
CC(C)OC(=O)c1c(NC(=O)CCC(=O)O)sc2c1CCCCC2	8.5*	3	1	1	9	16
O=C(CNCc1ccccc1)Nc1ccc(Oc2ccccc2)cc1	11*	-1	-4	4	7	-53
O=C1/C(=C\c2ccc(O)cc2)SC(=S)N1Cc1ccccc1	nt	-1	-1	10	nt	nt
CCn1c(CCC(=O)Nc2nc3c(s2)CCCC3)nc2cc(S(=O)(=O)N(C)C)ccc21	0	54*	3	-7	7	-14
Cc1cc(NC(=O)c2cc(C(C)C)on2)nn1Cc1ccc(Cl)cc1	9.3*	-3	-1	-2	8	3
CC1CCN(C(=O)CSc2nc3ccccc3s2)CC1	1	15	-2	1	nt	-33
CC[C@H](Cn1nnn(-c2ccccc2)c1=O)NC(=O)c1cnsc1	nt	nt	nt	nt	1	0
Cc1cc(SCC(=O)c2cccs2)nc2c(C)cccc12	8.9*	2	2	3	nt	44

Bioassay records deposited in PubChem BioAssay by several laboratories.
